Sampled rows, rich in hits. Any-hit rate of the full collection: about 3.7%.
tim23-1 inh: tim23-1 yeast growth inhibition | S. cerevisiae tim23-1 growth, BacTiter-Glo luminescence, 24 h | inhibition, % at 20 µM | actives 1.3% (n = 330,000) | AID 463212;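 active = growth inhibition of the mutant yeast at or above 50%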;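 note: temperature-sensitive mutant grown at 25 °C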
tim10-1 inh: tim10-1 yeast growth inhibition. S. cerevisiae tim10-1 ts strain growth, BacTiter-Glo, 24 h. inhibition, % at 20 µM. actives 2.2% (n = 330,000);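 active = inhibition of at least 40%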;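 note: mutant grown at 25 °C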
TIM10 inh: TIM10 yeast growth inhibition | S. cerevisiae TIM10 strain growth, BacTiter-Glo luminescence, 24 h | inhibition, % at 10 µM | actives 1.4% (n = 330,000) | AID 463195;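 active = inhibition of 40% or more at the single tested concentration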;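 note: wild-type TIM10 isogenic control strain grown at permissive 25 °C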
NALP3 yeast inh: blocks the NALP3 inflammasome reconstituted in yeast. Yeast reconstituted NLRP3/ASC/caspase-1, beta-gal luminescence, 24 h. inhibition, % at 10 µM. actives 0.39% (n = 330,000);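 active = inhibition of 50% or more; inactive = inhibition below 50%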
PfHsp90 yeast 2: growth inhibition of yeast expressing Plasmodium Hsp90; actives 0.32% (n = 310,000); inhibition, % at 9.4 µM; S. cerevisiae expressing PfHsp90, BacTiter-Glo ATP, 48 h; yeast lacking PDR1 and PDR3 efflux regulators;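 active = every replicate shows inhibition above about 80%, whatever the replicate mean, limit read from the data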
tim23-1 conf: confirmation of tim23-1 mutant yeast growth inhibitors | shares compounds with tim23-1 inh | S. cerevisiae tim23-1 growth, BacTiter-Glo luminescence, 24 h | inhibition, % at 20 µM | actives 83% (n = 4,400);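 active = inhibition above about 39% in either of two replicate wells at 20 µM, limit read from the data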;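 note: temperature-sensitive tim23-1 mutant grown at 25 °C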
Large screens that a line does not name were inactive (follow-up assays come after a bar, where shown).

NS(=O)(=O)c1ccc(N2CCOCC2)c(C(=O)NCc2cccs2)c1	none
COc1ccccc1Cn1c(-c2ccccc2OC)nc2ccccc21	none
CC(C)C1Cc2c(sc3ncnc(NN)c23)CO1 (stereo not drawn)	tim23-1 inh 52 | tim23-1 conf inactive
CCNC(=O)C(=O)Nc1cc2c3c(c1)CCC(=O)N3CCC2	none
COCCCC1CCN(C(=O)C2CCC(=O)N(Cc3cccc(F)c3)C2)CC1 (stereo not drawn)	none
O=C(N/N=C/C=C/c1ccccc1)c1cccs1	none
Cc1ccc(/C=N/n2c(C3CCCCC3)n[nH]c2=S)cc1	tim23-1 inh 57 | tim23-1 conf inactive
Cc1ccc2nc(-c3ccc(NC(=S)NC4CC(C)(C)NC(C)(C)C4)cc3)sc2c1	tim23-1 inh 70 | tim23-1 conf 67
CCCCCCn1c(COc2ccccc2F)nnc1SCC(=O)NC1CCS(=O)(=O)C1 (stereo not drawn)	none (no result: tim23-1 inh, tim10-1 inh, TIM10 inh, NALP3 yeast inh)
Cc1cccc(N2C(=O)/C(=C/c3ccccn3)SC2=S)c1	none (no result: PfHsp90 yeast 2)
CCc1ccc(OCC(=O)Oc2ccc([N+](=O)[O-])cc2)cc1	none
CCCC(=O)NC(c1ccc(Cl)cc1Cl)c1ccc2cccnc2c1O (stereo not drawn)	none
CCOc1ccccc1C(=O)Oc1ccc2ccc(=O)oc2c1	tim23-1 inh 68 | tim23-1 conf 47
CC(C)(C)C(=O)OCc1nc(-c2ccc3c(c2)OCCO3)cs1	none
C[C@]12C=CC(=O)C=C1CC[C@@H]1[C@@H]2[C@@H](O)C[C@@]2(C)[C@H]1CC[C@]2(O)C(=O)CO	none
Cc1ccc(S(=O)(=O)n2cc(CO)c3ccccc32)cc1	none (no result: tim23-1 inh, tim10-1 inh, TIM10 inh, NALP3 yeast inh)
COC(=O)c1cccc(-c2ccc(C(c3c(C)[nH][nH]c3=O)c3c(C)[nH][nH]c3=O)o2)c1	tim23-1 inh 50.7 | tim23-1 conf 49.3
Oc1ccc(/C=N/Nc2cccc3cccnc23)c(O)c1	tim23-1 inh 58 | tim23-1 conf 57
CC1(C)COC(c2cc([N+](=O)[O-])ccc2Cl)=N1	none
COc1ccc(OC)c(-c2csc(NC(=O)Cc3ccccc3F)n2)c1	tim23-1 inh 51.0 | tim23-1 conf 46.4
Cc1ccc(C(=O)N/N=C/c2cc(Br)ccc2O)cn1	tim23-1 inh 63.0 | tim23-1 conf 51.5
COc1ccc(C(=S)N2CCNCC2)cc1	none
CCn1cc(Br)c(C(=O)Nc2ccc(F)c(Cl)c2)n1	tim23-1 inh 53 | tim23-1 conf 44
CCCCNC(=S)N/N=C/C1=CCC2CC1C2(C)C (stereo not drawn)	tim23-1 inh 53 | tim23-1 conf inactive
CC1CCN(S(=O)(=O)c2ccc(NC(=O)c3ccccc3F)cc2)CC1	tim23-1 inh 52 | tim23-1 conf 45
CC1(C)CC(=O)C(N=Nc2ccc(Br)cc2)=C(O)C1	none (no result: PfHsp90 yeast 2)
CC(=O)Oc1cccc(N2C(=O)c3cccc4c([N+](=O)[O-])ccc(c34)C2=O)c1	tim23-1 inh 51 | tim23-1 conf 51
CC(C)(C)N1C(=O)c2ccc(C(=O)Nc3nccs3)cc2C1=O	tim23-1 inh 58 | tim23-1 conf 59
CC(C)NC(=S)N/N=C/C1=CCC2CC1C2(C)C (stereo not drawn)	tim23-1 inh 56 | tim23-1 conf inactive
COCCN1Cc2cc3cc(C)ccc3nc2SC1=Nc1cccc(OC)c1	none
CC(Oc1ccc(Br)cc1)C(=O)Nc1ccc(S(=O)(=O)NC2=NCCCCC2)cc1 (stereo not drawn)	none (no result: tim23-1 inh, tim10-1 inh, TIM10 inh, NALP3 yeast inh)
CC(C)CCNc1nc(N)c([N+](=O)[O-])c(N2CCCCCC2)n1	tim23-1 inh 50.0 | tim23-1 conf inactive
CCN1C[C@@H]2[C@@H]3C(=O)N(C)C(=O)[C@@H]3[C@](C)(C1=O)N2C(=O)c1ccc(C(C)(C)C)cc1	none (no result: tim23-1 inh, tim10-1 inh, TIM10 inh, NALP3 yeast inh)
CCn1ncc([N+](=O)[O-])c1C(=O)Nc1c(C)cccc1C	none
Cc1ccc(S(=O)(=O)NCc2csc(-c3cccs3)n2)cc1	tim23-1 inh 58.9 | tim23-1 conf 43.0
FC(F)(F)c1ccc(/C=N/n2c(C3CCCCC3)n[nH]c2=S)cc1	tim23-1 inh 64 | tim23-1 conf inactive

High-throughput results (PubChem BioAssay)
